A selection: hits, their analogues and other compounds. The true share with any hit is near 32%.
CYP2C9 inhib = blocks human cytochrome P450 2C9; CYP2C9 Supersomes, luciferin-H conversion, luminescence; inhibition, % at 5 µM; actives 20% (n = 96,000); AID 777;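 active = blocking of liver enzyme CYP2C9 beyond about 50% at 5 µM, limit read from the data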
PostGolgi yeast = growth inhibition of a yeast mutant, post-Golgi transport screen. post-Golgi transport phenotypic cell assay. inhibition, % at 10 µM. actives 0.9% (n = 98,000);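 also: yeast cells grown in 1536-well plates; yeast grown about 18 h at 30C before absorbance read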
PostGolgi ctrl = yeast control strain growth, post-Golgi counter-screen; efflux-deficient yeast background strain, growth absorbance A615, 16 h; inhibition, % at 10 µM; actives 5% (n = 98,000); AID 738
CYP2C19 inhib = blocks human cytochrome P450 2C19 | P33261 | CYP2C19 Supersomes, luciferin-H EGE luminescence, 30 min | inhibition, % at 5 µM | actives 21% (n = 96,000);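 active = CYP2C19 inhibition above a set limit at 5 µM in the primary screen, cut at about 50% in these data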;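 also: plate controls were negative control wells for no effect and 2.5 mM tranylcypromine positive control for full effect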
Target sequence (P33261 whole entry, looked up): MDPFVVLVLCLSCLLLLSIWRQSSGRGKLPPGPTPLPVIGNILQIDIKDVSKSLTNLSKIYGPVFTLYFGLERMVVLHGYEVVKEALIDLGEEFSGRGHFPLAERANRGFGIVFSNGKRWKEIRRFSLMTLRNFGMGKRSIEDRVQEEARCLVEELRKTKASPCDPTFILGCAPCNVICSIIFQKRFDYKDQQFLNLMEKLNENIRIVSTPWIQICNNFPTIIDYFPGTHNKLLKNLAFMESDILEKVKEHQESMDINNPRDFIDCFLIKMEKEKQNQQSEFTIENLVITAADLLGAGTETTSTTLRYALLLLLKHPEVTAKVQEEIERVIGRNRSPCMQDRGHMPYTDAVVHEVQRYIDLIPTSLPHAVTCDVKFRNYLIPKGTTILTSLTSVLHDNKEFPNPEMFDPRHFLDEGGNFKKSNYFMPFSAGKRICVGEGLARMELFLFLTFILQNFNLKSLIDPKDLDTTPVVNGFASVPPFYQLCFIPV
CYP2C9 activ = CYP2C9 (human) activation; actives 1.4% (n = 96,000); activation factor at 5 µM; recombinant CYP2C9, luciferin-H conversion, luminescence; hits give high values; factor 1 = untreated enzyme, 0 = blocked;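 active = activation factor of 2 or more for CYP2C9 at a 5 µM dose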;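 also: 0 = sulfaphenazole-blocked wells and 1 = vehicle-only wells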
CYP2C19 act = cytochrome P450 2C19 (human) activation; P33261; recombinant CYP2C19, luciferin-H EGE luminescence; hits give high values; 0 = fully inhibited enzyme, 1 = untreated enzyme; activation factor at 5 µM; 96,000 tested, under 10 active; AID 1025;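 active = activation factor of at least 2 at 5 µM in the primary screen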;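 also: 0 = wells with 2.5 mM tranylcypromine and 1 = vehicle-only wells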
Numbers without * were called inactive. Rule as the data show it, unless noted: active = inhibition above about 30%; inactive = the rest.

How did Cc1ccc(S(=O)(=O)CCc2nnc(NC(=O)c3cnccn3)s2)cc1 do in these assays?
CYP2C9 inhib: 51*; PostGolgi yeast: -9; PostGolgi ctrl: 1; CYP2C19 inhib: -13; CYP2C9 activ: 0.5; CYP2C19 act: 1.1

How did CC(=O)c1c(C)[nH]c(C(=O)NCCc2cccc(C)c2)c1C do in these assays?
CYP2C9 inhib: 34; PostGolgi yeast: -5; PostGolgi ctrl: 13; CYP2C19 inhib: 38; CYP2C9 activ: 0.7; CYP2C19 act: 0.6

What do the screens show for `CNCc1ccccc1OCC(=O)Nc1ccccc1OC`?
CYP2C9 inhib: -36; PostGolgi yeast: -5; PostGolgi ctrl: 8; CYP2C19 inhib: 64*; CYP2C9 activ: 1.4; CYP2C19 act: 0.4

What do the screens show for `CCOC(=O)C1=C(C)NC2=C(C(=O)C(C(=O)OCC)C(c3ccc(OC)cc3)C2)C1c1ccccn1` (stereo unspecified)?
CYP2C9 inhib: 29; PostGolgi yeast: 6; PostGolgi ctrl: 10; CYP2C19 inhib: 29; CYP2C9 activ: 0.7; CYP2C19 act: 0.7

How did CC(=O)Nc1ccc(N2C(=O)CC(c3ccccc3)CC2=O)cc1 do in these assays?
CYP2C9 inhib: -1; PostGolgi yeast: 2; PostGolgi ctrl: 3; CYP2C19 inhib: -5; CYP2C9 activ: 1; CYP2C19 act: 1

How did CCOC(=O)C1=C(C)N(c2ccccc2)C(=O)C1CC(=O)O (stereo unspecified) do in these assays?
CYP2C9 inhib: 41; PostGolgi yeast: -5; PostGolgi ctrl: 4; CYP2C19 inhib: 53*; CYP2C9 activ: 0.6; CYP2C19 act: 0.5

How did CCc1nnc(NC(=O)c2ccc(S(=O)(=O)N(CCOC)CCOC)cc2)o1 do in these assays?
CYP2C9 inhib: 14; PostGolgi yeast: -14; PostGolgi ctrl: 6; CYP2C19 inhib: 9; CYP2C9 activ: 0.9; CYP2C19 act: 0.9

What do the screens show for `CN(C(=O)C1CCOC1)c1nnc(-c2ccncc2)s1` (stereo unspecified)?
CYP2C9 inhib: 24; PostGolgi yeast: 1; PostGolgi ctrl: -6; CYP2C19 inhib: 98*; CYP2C9 activ: 0.8; CYP2C19 act: 0

How did CCOc1ccc(N(CC(=O)OC)S(=O)(=O)c2ccc(OC)c(OC)c2)cc1 do in these assays?
CYP2C9 inhib: 55*; PostGolgi yeast: -1; PostGolgi ctrl: 6; CYP2C19 inhib: 64*; CYP2C9 activ: 0.5; CYP2C19 act: 0.4

What do the screens show for `Cc1ccccc1C(=O)Nc1nnc(-c2ccc(F)cc2)o1`?
CYP2C9 inhib: 13; PostGolgi yeast: -1; PostGolgi ctrl: 2; CYP2C19 inhib: -3; CYP2C9 activ: 0.9; CYP2C19 act: 1

What do the screens show for `Cc1ccc(CCNC(=O)C23CN(Cc4ccccc4)CC2C(c2cccc([N+](=O)[O-])c2)=NO3)cc1` (stereo unspecified)?
CYP2C9 inhib: 75*; PostGolgi yeast: -9; PostGolgi ctrl: 2; CYP2C19 inhib: 77*; CYP2C9 activ: 0.3; CYP2C19 act: 0.2

What do the screens show for `Cc1cc2ncn(S(=O)(=O)N(C)C)c2cc1C`?
CYP2C9 inhib: 14; PostGolgi yeast: 5; PostGolgi ctrl: 3; CYP2C19 inhib: 14; CYP2C9 activ: 0.9; CYP2C19 act: 0.9

Results for Cc1cccn2c(=O)c(/C=C(\C#N)S(=O)(=O)c3ccccc3)c(N3CCN(C)CC3)nc12 ?
CYP2C9 inhib: 75*; PostGolgi yeast: 0; PostGolgi ctrl: 9; CYP2C19 inhib: -10; CYP2C9 activ: 0.2; CYP2C19 act: 1.1

How did Cn1c(Cn2c(=O)sc3ccccc32)nnc1SCC(=O)NC1CCCC1 do in these assays?
PostGolgi yeast: 0; PostGolgi ctrl: 11

Results for COc1ccc(NC(=O)Cn2c(=O)n(CC(=O)NCc3ccco3)c(=O)c3ccccc32)cc1 ?
CYP2C9 inhib: 9; PostGolgi yeast: -8; PostGolgi ctrl: 4; CYP2C19 inhib: 0; CYP2C9 activ: 0.9; CYP2C19 act: 1

How did CC1CC(C)CN(C(=O)c2cc(-c3ccccn3)nc3ccccc23)C1 (stereo unspecified) do in these assays?
CYP2C9 inhib: 27; PostGolgi yeast: -6; PostGolgi ctrl: 10; CYP2C19 inhib: 25; CYP2C9 activ: 0.7; CYP2C19 act: 0.7

Results for COc1ccc(-c2nn(-c3ccccc3)cc2C#N)cc1 ?
CYP2C9 inhib: 12; PostGolgi yeast: 1; PostGolgi ctrl: 12; CYP2C19 inhib: 3; CYP2C9 activ: 0.9; CYP2C19 act: 1

What do the screens show for `c1ccc(CN2CCN(c3ncccn3)CC2)nc1`?
CYP2C9 inhib: 42; CYP2C19 inhib: 54*; CYP2C9 activ: 0.6; CYP2C19 act: 0.5

What do the screens show for `N#Cc1nc(COc2ccccc2Cl)oc1NCc1cccnc1`?
CYP2C9 inhib: 36; PostGolgi yeast: 59*; PostGolgi ctrl: 47*; CYP2C19 inhib: 91*; CYP2C9 activ: 0.6; CYP2C19 act: 0.1

What do the screens show for `Cn1c(=O)c2c(-c3ccccc3)n(N3CCOCC3)cc2n(C)c1=O`?
CYP2C9 inhib: 55*; PostGolgi yeast: -3; PostGolgi ctrl: -4; CYP2C19 inhib: -3; CYP2C9 activ: 0.4; CYP2C19 act: 1

How did CC1CCCCC1N1CCN(C(=O)c2cccc(F)c2)CC1 (stereo unspecified) do in these assays?
CYP2C9 inhib: 2; PostGolgi yeast: 5; PostGolgi ctrl: -3; CYP2C19 inhib: 3; CYP2C9 activ: 1; CYP2C19 act: 1

How did CC(C)N1C(=O)C2C(C(=O)NC3CCCCC3)C3C=CC2(O3)C1C(=O)NC1CCCCC1 (stereo unspecified) do in these assays?
CYP2C9 inhib: -2; PostGolgi yeast: 5; PostGolgi ctrl: 21; CYP2C19 inhib: -1; CYP2C9 activ: 1; CYP2C19 act: 1

Results for c1ccc(Cn2ncc3c(NCc4ccco4)ncnc32)cc1 ?
CYP2C9 inhib: -6; PostGolgi yeast: -5; PostGolgi ctrl: -11; CYP2C19 inhib: 19; CYP2C9 activ: 1.1; CYP2C19 act: 0.8

What do the screens show for `COc1ccc(CCNS(=O)(=O)c2ccc(OC)cc2)cc1`?
CYP2C9 inhib: 57*; PostGolgi yeast: 0; PostGolgi ctrl: 10; CYP2C19 inhib: 65*; CYP2C9 activ: 0.4; CYP2C19 act: 0.3

How did CCC(=C(c1ccc(OC)cc1)c1ccc(OC)cc1)c1cn(CC(O)CN2CCN(C)CC2)c2ccccc12 (stereo unspecified) do in these assays?
CYP2C9 inhib: 70*; PostGolgi yeast: 28; PostGolgi ctrl: 91*; CYP2C19 inhib: 7; CYP2C9 activ: 0.3; CYP2C19 act: 0.9

Results for Cc1ccc(Oc2ccc(NC(=O)Cn3ccsc3=N)cc2)cc1 ?
CYP2C9 inhib: -14; PostGolgi yeast: 0; PostGolgi ctrl: 2; CYP2C19 inhib: -35; CYP2C9 activ: 1.1; CYP2C19 act: 1.3

Results for CCN1C(=O)C(O)(CC(=O)c2ccc3c(c2)OCCO3)c2ccccc21 (stereo unspecified) ?
CYP2C9 inhib: 17; PostGolgi yeast: 2; PostGolgi ctrl: 7; CYP2C19 inhib: 67*; CYP2C9 activ: 0.8; CYP2C19 act: 0.3

High-throughput results from PubChem.
